Compounds with a hit are over-represented: about 3.3% of the library has one in this group of screens.
PfM18AAP inh-1: PfM18AAP enzyme inhibition | 290,000 tested, 1.2% active | recombinant PfM18AAP, H-Glu-NHMec fluorogenic cleavage | inhibition, % at 7.35 µM | AID 1822;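 active = inhibition above the campaign mean inhibition over all tested compounds plus 3 SD, cut at about 28% in these data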
UHRF1 binding: blocks human UHRF1 binding to methylated DNA | Q96T88 | UHRF1 binding to methylated oligo, TR-FRET | inhibition, % at 4.4 µM | 370,000 tested, 0.75% active; in the data active = inhibition above about 21%;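 also: UHRF1 SRA domain binding a hemimethylated CpG hairpin DNA probe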
PfG6PD inh: PfG6PD (Plasmodium falciparum) enzyme inhibition; PfGluPho enzyme, NADPH resazurin-diaphorase fluorescence; inhibition, % at 20 µM; 350,000 tested, 0.78% active; AID 504690;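 active = inhibition reaching at least a set limit at 20 µM in the primary screen, cut at about 59% in these data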
PRMT1 inh: PRMT1 (human) inhibition, primary screen. Q99873. recombinant PRMT1, activity-based probe fluorescence polarization. inhibition, % at 2.79 µM. 370,000 tested, 1.3% active;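 active = inhibition above about 21% made by adding two undisclosed values, limit read from the data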
Target sequence (Q99873 whole entry, looked up): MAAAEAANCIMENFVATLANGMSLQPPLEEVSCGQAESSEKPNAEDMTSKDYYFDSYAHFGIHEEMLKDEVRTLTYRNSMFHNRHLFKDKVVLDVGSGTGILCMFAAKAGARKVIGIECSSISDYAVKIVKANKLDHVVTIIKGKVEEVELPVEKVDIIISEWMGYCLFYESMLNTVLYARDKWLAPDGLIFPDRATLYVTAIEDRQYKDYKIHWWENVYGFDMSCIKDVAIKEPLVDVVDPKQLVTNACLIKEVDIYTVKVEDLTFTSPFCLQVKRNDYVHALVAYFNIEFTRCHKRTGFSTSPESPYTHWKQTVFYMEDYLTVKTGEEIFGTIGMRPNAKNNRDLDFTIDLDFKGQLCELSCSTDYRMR
MBD2 DNA inh: MBD2-methylated oligo binding inhibition; Q9UBB5; 370,000 tested, 0.31% active; AID 686964; TR-FRET, MBD2 binding to methylated oligonucleotide; inhibition, % at 4.4 µM; in the data active = inhibition above about 13%
PfM18AAP inh-2: confirmation of Plasmodium falciparum M18 aspartyl aminopeptidase inhibitors; recombinant PfM18AAP, H-Glu-NHMec fluorogenic cleavage; shares compounds with PfM18AAP inh-1; AID 2170; 2,400 tested, 28% active; inhibition, % at 7.35 µM;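 active = mean inhibition over replicate wells above the hit cutoff set for the earlier primary screen, cut at about 29% in these data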
CTSL1 counter: Cathepsin L (human) inhibition, confirmation; inhibition, % at 5.96 µM; 2,400 tested, under 10 active; shares compounds with PfM18AAP inh-1; purified cathepsin L1, Z-Leu-Arg-MCA fluorescence;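 active = average inhibition across replicates above the hit cutoff set in the earlier primary screen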
Of the large screens only hits and unclear results are named; the others gave an inactive call (follow-up assays come after a bar, where shown).

O=S1(=O)CC(N2CCN(CCO)CC2)CN1Cc1cn(Cc2ccccc2)nn1 (stereo not drawn)	none (no result: PfM18AAP inh-1, PfG6PD inh)
Cc1ccc(/C=C2\SC(=S)N(/N=C/c3cc([N+](=O)[O-])ccc3O)C2=O)o1	PfM18AAP inh-1 40 (no result: UHRF1 binding, PRMT1 inh, MBD2 DNA inh) | PfM18AAP inh-2 inactive | CTSL1 counter inactive
NC(=O)c1sc(=S)n(-c2ccc(Br)cc2)c1N	PfM18AAP inh-1 38 | PfM18AAP inh-2 inactive | CTSL1 counter inactive
COc1cccc2cc(C(=O)Nc3ccccc3C)/c(=N/O)oc12	PfM18AAP inh-1 49 | PfM18AAP inh-2 inactive | CTSL1 counter inactive
Oc1ccc(CCNc2c3ccccc3nc3ccccc23)cc1O	PfM18AAP inh-1 74 | PfM18AAP inh-2 64 | CTSL1 counter inactive
COC(=O)[C@]12C[C@H](CC(=O)NCC34CC5CC(CC(C5)C3)C4)C(=O)N(Cc3ccccc3)C1=C[C@H](C(C)C)O[C@@H]2C1CC1	none (no result: PfM18AAP inh-1, PfG6PD inh)
CCNC(=O)c1cccc(S(=O)(=O)N2CCCCCC2)c1	PfM18AAP inh-1 36 | PfM18AAP inh-2 inactive | CTSL1 counter inactive
COC(=O)c1ccccc1N=Nc1c(C)noc1C	none
COc1ccc2c(CCN3C(=O)c4ccccc4C3=O)c(-c3c(CCN4C(=O)c5ccccc5C4=O)c4ccccc4n3C(=O)OC(C)(C)C)[nH]c2c1	none (no result: PfM18AAP inh-1, PfG6PD inh)
Cc1ccc2cc(N)ccc2n1	none
COc1cc(C(=O)NNc2nc3cc4c(cc3s2)OCO4)cc(OC)c1OC	PfM18AAP inh-1 41 | PfM18AAP inh-2 inactive | CTSL1 counter inactive
CC(=O)Oc1cccc2c1C(=O)c1c(OC(C)=O)cc(C(=O)O)cc1C2=O	none
O=C(CCC1CCCC1)NCc1cccs1	none
Cc1ccc(NC(=O)N2CCc3ccccc32)cc1C	none
Cc1cc2oc(=O)sc2cc1NS(=O)(=O)c1ccccc1	PfM18AAP inh-1 36, PRMT1 inh 92 | PfM18AAP inh-2 inactive | CTSL1 counter inactive
O=C(NNc1nc2ccccc2o1)c1ccccc1	PfM18AAP inh-1 41 | PfM18AAP inh-2 inactive | CTSL1 counter inactive
Cc1ccc(-c2cc(C(=O)NN=Cc3ccc(N(C)C)cc3)[nH]n2)cc1C	none (no result: PfM18AAP inh-1, PfG6PD inh)
COC(=O)CSc1nnc(NC(=O)c2ccc3c(c2)OCO3)s1	none
Cc1nnc(SCC(=O)NNC(=O)CC#N)[nH]c1=O	PfM18AAP inh-1 43 | PfM18AAP inh-2 inactive | CTSL1 counter inactive
COc1ccc(NC(=O)Nc2ccccc2C(=O)N2CCCC2)cc1OC	none (no result: PfM18AAP inh-1, PfG6PD inh)
O=[N+]([O-])c1ccc(NNC(=S)Nc2ccccc2)cc1	PfM18AAP inh-1 39 (no result: UHRF1 binding, PRMT1 inh, MBD2 DNA inh) | PfM18AAP inh-2 32 | CTSL1 counter inactive
COc1ccc(NC(=O)c2sc3nc(N4CCCC4)c4c(c3c2N)CC(C)(C)OC4)cc1	none
CN1C(=O)/C(=C/c2ccc(O)c([N+](=O)[O-])c2)NC1=S	none
COc1cccc(C(=O)Nc2ccc(N3CCN(C(=O)c4cccs4)CC3)cc2)c1	none
Clc1ccc2nc(CSc3ncn[nH]3)cn2c1	PfM18AAP inh-1 43 | PfM18AAP inh-2 inactive | CTSL1 counter inactive
CCc1nnc(N/N=C/c2cc(Br)c(O)cc2O)n1N	PfM18AAP inh-1 62 | PfM18AAP inh-2 54 | CTSL1 counter inactive
CN1CCN2c3ccccc3CC(C#N)(C#N)C2C1 (stereo not drawn)	none (no result: PfM18AAP inh-1, PfG6PD inh)
O=C(Cc1ccccc1)NN1C(=O)/C(=C/c2ccc(C(=O)O)cc2)SC1=S	PfM18AAP inh-1 34 | PfM18AAP inh-2 inactive | CTSL1 counter inactive
COc1ccc(NC(=S)c2ccc3ccccc3n2)cc1	PfM18AAP inh-1 47 (no result: UHRF1 binding, PRMT1 inh, MBD2 DNA inh) | PfM18AAP inh-2 inactive | CTSL1 counter inactive
CCC[n+]1c(C)sc2c3c(ccc21)CCCC3	none (no result: UHRF1 binding, PRMT1 inh, MBD2 DNA inh)
COc1ccc(-c2c(C(=O)c3ccccc3)[nH]c(N)c2C(=O)c2ccccc2)cc1OC	none (no result: PfM18AAP inh-1, PfG6PD inh)
CC(C)CCNC(=S)Nc1ccccn1	PfM18AAP inh-1 33 | PfM18AAP inh-2 inactive | CTSL1 counter inactive
COc1ccc(S(=O)(=O)NNc2nc(C)cc(C)n2)cc1[N+](=O)[O-]	PfM18AAP inh-1 62 | PfM18AAP inh-2 39 | CTSL1 counter inactive
Cc1cc(NN)nc(NS(=O)(=O)c2ccccc2)n1	PfM18AAP inh-1 35 | PfM18AAP inh-2 inactive | CTSL1 counter inactive
CC(C)(N[C@@H](Cc1ccccc1)C(=O)NCCCc1ccccc1)C(=O)NCc1ccccc1	none (no result: PfM18AAP inh-1, PfG6PD inh)

High-throughput results from PubChem.
